Measurements: PubChem BioAssay (NCI)
Compounds without any hit were thinned out: in the full panel of roughly 79,000, 15% have a hit. A number with no mark means an inactive call. Activity calls are given as the source filed them. Rule as the data show it: active = growth inhibition above about 70%; inactive = the rest.

What was measured:
[1] = NCI Yeast Anticancer Drug Screen. Data for the rad50 strain (AID 155);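 also: 0% = growth of vehicle-only cultures of the same strain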; conditions: S. cerevisiae rad50 strain growth inhibition, stronger effect = higher value
Summary of the method: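 Cells are treated with compound, grown, and their growth is then scored against vehicle-only cultures of the same repair-deficient yeast strain.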

[2] = NCI Yeast Anticancer Drug Screen. Data for the mec2-1 strain (AID 157); conditions: S. cerevisiae mec2-1 strain, stronger effect = higher value
Summary of the method: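 Mutant yeast (mec2-1) grown with compound; growth inhibition relative to vehicle control reported.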

[3] = NCI Yeast Anticancer Drug Screen. Data for the sgs1 mgt1 strain (AID 161);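 also: 0% = growth of cultures given vehicle only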; conditions: S. cerevisiae sgs1 mgt1 strain, stronger effect = higher value
Summary of the method: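 Growth of a repair-deficient yeast mutant was monitored after compound treatment and expressed as inhibition relative to vehicle-treated cultures.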

[4] = NCI Yeast Anticancer Drug Screen. Data for the cln2 rad14 strain (AID 165);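 also: 0% = growth equal to vehicle treated cultures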; conditions: S. cerevisiae cln2 rad14 strain, stronger effect = higher value
Summary of the method: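 Readout is yeast growth inhibition versus vehicle-treated controls, using a strain with cln2 and rad14 alterations exposed to compound.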

[5] = NCI Yeast Anticancer Drug Screen. Data for the bub3 strain (AID 167); conditions: S. cerevisiae bub3 mutant strain, stronger effect = higher value
Summary of the method: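 Part of a panel of yeast mutants defective in DNA damage repair or cell cycle regulation. Each strain is grown with compound, and inhibition is calculated relative to solvent-treated cultures.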

[6] = NCI Yeast Anticancer Drug Screen. Data for the mlh1 rad18 strain (AID 175); conditions: S. cerevisiae mlh1 rad18 strain growth inhibition, stronger effect = higher value
Summary of the method: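 Genetically defined yeast (DNA repair-deficient) exposed to compounds; growth inhibition determined relative to vehicle.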

[7] = at 5.0 µM (retest, dose inferred, filed as 0.5)
[8] = at 50.0 µM (retest, dose inferred, filed as 5.0)

| SMILES | growth inhibition [1, 7] | growth inhibition [1, 8] | growth inhibition ([1]; at 50.0 µM) | growth inhibition [2, 7] | growth inhibition [2, 8] | growth inhibition ([2]; at 50.0 µM) | growth inhibition [3, 7] | growth inhibition [3, 8] | growth inhibition ([3]; at 50.0 µM) | growth inhibition [4, 7] | growth inhibition [4, 8] | growth inhibition ([4]; at 50.0 µM) | growth inhibition [5, 7] | growth inhibition [5, 8] | growth inhibition ([5]; at 50.0 µM) | growth inhibition [6, 7] | growth inhibition [6, 8] | growth inhibition ([6]; at 50.0 µM) |
| --- | --- | --- | --- | --- | --- | --- | --- | --- | --- | --- | --- | --- | --- | --- | --- | --- | --- | --- |
| Cc1cc(C(=O)c2ccc(Cl)cc2)ccc1O | 0% | 4% | 72.4% (active) | -4% | -2% | 57.5% | 0% | 4% | 85.9% (active) | -6% | -9% | 46% | -3% | 0% | 24.8% | -1% | -2% | 70.5% (active) |
| CCCCCCCCCCCCCCCc1ccc(C(=O)C[n+]2ccccc2)cc1 | 29% | 96% (active) | 85.8% (active) | 23% | 98% (active) | 89.7% (active) | 44% | 98% (active) | 87.7% (active) | 22% | 81% (active) | 54% | 28% | 98% (active) | 85.2% (active) | 32% | 97% (active) | 83% (active) |
| CCOc1cc2c(cc1O)/C(=N\OC)C[C@@H]1[C@@H]2CC[C@]2(C)[C@@H](O)CC[C@@H]12 | 16% | 59% | 13.9% | 0% | 42% | -2.45% | 5% | 86% (active) | 9.8% | 23% | 67% | 24.8% | 25% | 71% (active) | 13.6% | 16% | 68% | 79.1% (active) |
| CCOC(=O)C1=C(C(=O)c2ccccc2)C(c2cccc([N+](=O)[O-])c2)C(C(=O)c2ccccc2)=C(C(=O)OCC)N1 | -3% | 60% | 56.2% | 5% | 33% | 25.6% | 21% | 36% | 25.6% | -9% | 27% | 17% | -7% | 63% | 38.5% | -28% | 42% | 67.7% |
| O=C(O)c1cccc2cccc(-c3c4ccc(=O)c(O)c-4oc4c(O)c(O)ccc34)c12 | 86% (active) | 96% (active) | 87% (active) | 84% (active) | 97% (active) | 90% (active) | 93% (active) | 98% (active) | 90% (active) | 62% | 97% (active) | 89% (active) | 93% (active) | 97% (active) | 87.5% (active) | 96% (active) | 95% (active) | 85.7% (active) |
| O=C(OC12CC3CC(CC(C3)C1)C2)c1ccc(NCc2cc(O)ccc2O)cc1 | 39% | 94% (active) | 84.7% (active) | 28% | 96% (active) | 88% (active) | 39% | 95% (active) | 90.8% (active) | 17% | 95% (active) | 87.8% (active) | 28% | 91% (active) | 89.8% (active) | 32% | 94% (active) | 88.5% (active) |
| O=C(/C=C/c1ccccc1)c1ccccc1O | 9% | 78% (active) | 98.5% (active) | 4% | 49% | 99.2% (active) | 4% | 55% | 46% | 2% | 40% | 53.6% | 1% | 80% (active) | 49.1% | 1% | 78% (active) | 45.6% |
| CN(C)c1ccc(/C=C/c2sc3ccc4ccccc4c3[n+]2C)cc1 | 97% (active) | 96% (active) | 89.1% (active) | 99% (active) | 98% (active) | 89.7% (active) | 100% (active) | 98% (active) | 90.2% (active) | 99% (active) | 97% (active) | 89.5% (active) | 99% (active) | 97% (active) | 89.8% (active) | 98% (active) | 97% (active) | 89.2% (active) |
| O=C(/C(Cl)=N/O)c1ccc(-c2ccccc2)cc1 | 8% | 97% (active) | 99.3% (active) | 5% | 98% (active) | 59.4% | 2% | 98% (active) | 95.5% (active) | 15% | 93% (active) | 99.2% (active) | 6% | 97% (active) | 99.7% (active) | 13% | 97% (active) | 99.3% (active) |
| COc1cc(-c2ccc(-[n+]3nc(-c4ccc([N+](=O)[O-])cc4)nn3-c3ccc([N+](=O)[O-])cc3)c(OC)c2)ccc1-[n+]1nc(-c2ccc([N+](=O)[O-])cc2)nn1-c1ccc([N+](=O)[O-])cc1 | 95% (active) | 94% (active) | 89.5% (active) | 98% (active) | 98% (active) | 91.4% (active) | 94% (active) | 96% (active) | 90.2% (active) | 96% (active) | 97% (active) | 88.5% (active) | 97% (active) | 97% (active) | 90.2% (active) | 97% (active) | 96% (active) | 90% (active) |
| CCCCCCN(CCCCCC)CCCNc1nccc2ccccc12 | 4% | 62% | 78.5% (active) | -4% | 14% | 36.5% | 2% | 88% (active) | 56.9% | -4% | 13% | 56.5% | 5% | 72% (active) | 84% (active) | 10% | 64% | 77% (active) |
| N#CC(=C1SCS1)[N+](=O)[O-] | 91% (active) | 99% (active) | 91.1% (active) | 98% (active) | 100% (active) | 92.4% (active) | 98% (active) | 100% (active) | 92% (active) | 31% | 99% (active) | 92.2% (active) | 95% (active) | 99% (active) | 89.9% (active) | 98% (active) | 99% (active) | 92.7% (active) |
| COc1cc(/C=C2\SC(=S)N(/C=C/c3nc4ccccc4[nH]c3=O)C2=O)cc(OC)c1OC | -9% | 57% | 8.55% | -10% | 45% | 14.7% | -3% | 24% | 63.1% | -29% | 58% | 34.5% | -8% | 44% | -4.8% | 3% | 42% | 55.1% |
| CCCCN(CCCC)CCCCCCCCCCO | -2% | -2% | 45.4% | -1% | 1% | 36.2% | 1% | 1% | 52.6% | 2% | 0% | 4.2% | 3% | 7% | 70% (active) | -1% | -1% | 25.4% |
| NCCCN(CCCN)CCCNCc1c2ccccc2c(CNCCCN(CCCN)CCCN)c2ccccc12 | 88% (active) | 99% (active) | 90.6% (active) | 62% | 99% (active) | 93% (active) | 67% | 98% (active) | 93.3% (active) | 36% | 98% (active) | 92.7% (active) | 89% (active) | 99% (active) | 92.6% (active) | 96% (active) | 99% (active) | 91.1% (active) |
| O=C(/C=C/C(Cl)(Cl)Cl)Nc1ccc(Cl)cc1 | -6% | 16% | 71.8% (active) | 42% | 21% | 85% (active) | -4% | 43% | 81% (active) | 25% | 8% | 77.5% (active) | 9% | 3% | 75.9% (active) | 18% | 64% | 85% (active) |
| O=C(Cc1nc2cc(Cl)c(Cl)cc2nc1CC(=O)c1cccnc1)c1cccnc1 | -7% | 96% (active) | 96.3% (active) | -17% | 96% (active) | 98.2% (active) | -12% | 97% (active) | 92.6% (active) | -5% | 98% (active) | 94.3% (active) | -1% | 98% (active) | 95.4% (active) | -2% | 98% (active) | 97.8% (active) |
| CCCc1cc(=O)oc2c3c(c4c(c12)OC(C)(C)CC4)OC(C)[C@H](C)[C@@H]3O (some centres not stated) | 36% | 90% (active) | 83.7% (active) | 36% | 92% (active) | 85.6% (active) | 28% | 90% (active) | 80.2% (active) | 27% | 93% (active) | 85.2% (active) | 12% | 90% (active) | 80.1% (active) | 31% | 94% (active) | 77% (active) |
| Cc1ccc(/C=N/Nc2cc(C)c3cccc(C)c3n2)s1 | 9% | 94% (active) | 89.3% (active) | -1% | 95% (active) | 92.6% (active) | 3% | 93% (active) | 92% (active) | 3% | 95% (active) | 90.3% (active) | 4% | 97% (active) | 90.8% (active) | 13% | 93% (active) | 90% (active) |
| O=C1Nc2ccc(Br)cc2C1=O | -8% | 95% (active) | 96.9% (active) | -31% | 64% | 99.7% (active) | -5% | 42% | 99.8% (active) | -6% | 36% | 66.9% | -13% | 98% (active) | 99.4% (active) | -9% | 91% (active) | 99.6% (active) |
| COc1ccc(C(OCC2OC(n3ccc(NC(=O)c4ccccc4)nc3=O)C(O)C2O)(c2ccccc2)c2ccccc2)cc1 (configuration not stated) | 56% | 91% (active) | 68.7% | 23% | 91% (active) | 98.2% (active) | 36% | 83% (active) | 56.4% | 76% (active) | 96% (active) | 84.8% (active) | 52% | 90% (active) | 98.5% (active) | 62% | 90% (active) | 84.2% (active) |
| O=C(CCc1ccccc1)ON1C(=S)NC(c2ccccc2)(c2ccccc2)C1=S | 14% | 42% | 29.7% | 0% | 22% | 55.7% | -11% | 64% | 63.3% | 16% | 59% | 70.2% (active) | 0% | 47% | 79.2% (active) | 13% | 61% | 72.4% (active) |
| CC(=O)N1CC(=O)NC1=S | -10% | -18% | 69.6% | -11% | -14% | 39.9% | -5% | -17% | 25.3% | -4% | 7% | 53.1% | -36% | -12% | 5.45% | -24% | -33% | 67.3% |
| O=[N+]([O-])c1ccc2c(c1)Cc1ccccc1-2 | 15% | -11% | 63.5% | -10% | -25% | 9.35% | 8% | 5% | 25.2% | -2% | -20% | -13.5% | 0% | -59% | -17.2% | 20% | 2% | 67.2% |
